Laboratory results taken from PubChem BioAssay (NCATS).
Inconclusive results are not listed. The source made the active and inactive calls. Unless noted, calls follow the shape of the dose curve; as a rule, active = well fitted curve in the direction sought with a large enough effect; inconclusive = small, poorly fitted or top-dose-only effect, or another doubt; inactive = no such curve, though single readings can be large; an effect the other way counts as inactive or inconclusive.

Legend:
[1] = qHTS for Inhibitors of Cell Surface uPA Generation: Validation Assay (AID 493164);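 also: RAW 264.7 macrophage cells exposed to compound for 18 h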
Summary of the method: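 ATP-Lite luminescence read-out: ATP remains high when uPA activity-dependent LF translocation into the cytoplasm is blocked. RAW 264.7 cells, 18 h compound exposure at 37 C; 7-point titration, 2.45 nM to 38.3 uM final.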

[2] = molecular target: Galactokinase (Homo sapiens) (UniProt P51570); test: qHTS Validation Assay for Inhibitors of Human Galactokinase (GALK) (AID 493189)
Summary of the method: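 5 nM GALK / 100 uM galactose / 35 uM ATP, 20 mM HEPES pH8.0, 5 mM MgCl2, 60 mM NaCl, 1 mM DTT, 0.01% BSA (final). RT 1 h; Kinase-Glo Plus luminescence.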

[3] = Validation screen for small molecules that induce DNA re-replication in SW480 colon adenocarcinoma cells (AID 504364)
Summary of the method: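 Image-based DNA content read-out: Hoechst stain 40 min, total nuclear fluorescence intensity (ex 405 nm, em 500-530 nm) after 48 h compound exposure of 250 SW480 cells/well at 37 C, 5% CO2, versus DMSO vehicle.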

[4] = molecular target: Peptidyl-prolyl cis-trans isomerase NIMA-interacting 1 (Homo sapiens) (UniProt Q13526); test: qHTS Validation Assay to Find Inhibitors of Pin1 (AID 504536; active = well fitted inhibition curve with a large enough effect in the polarisation, with a control signal flat, not every such curve was filed as active; the % refers to the polarisation)
Summary of the method: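 Fluorescence polarization competition: compounds (titration) displace HiFluor-488-labeled Pin1-1b peptide from Pin1 (0.3 uM final) in pH 7.5 HEPES buffer with DTT, 10 min at room temperature; %Activity normalized to no-enzyme wells, curves fitted.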

[5] = molecular target: Phosphoglycerate kinase, glycosomal (Trypanosoma brucei brucei) (UniProt P07378); test: qHTS Validation Assay to Find Inhibitors of Phosphoglycerate Kinase (AID 504547)
Summary of the method: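 In TEA buffer (100mM, pH 7.6) containing 5mM MgCl2 and 0.01% Tween-20, the GAPDH-coupled PGK reaction proceeded for 60 minutes at room temperature before a single luminescence reading using Kinase-Glo Plus.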

[6] = molecular target: phosphoglycerate mutase (Leishmania major) (UniProt Q4Q090); test: qHTS Validation Assay to Find Inhibitors of Phosphoglycerate Mutase (AID 504548); conditions: Potency: inhibition qHTS;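 also: end-point luminescence from Kinase-GloPlus after the PGAM reaction; series mostly up to about 58 µM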
Summary of the method: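 L. major PGAM (1.25nM final) was added to substrate buffer and pinned compound, incubated 45 minutes at room temperature, then Kinase-GloPlus added; luminescence read after 10 minutes. Buffer: 100 mM TEA pH 7.6, 5 mM MgCl2, 0.01% Tween-20.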

[7] = molecular target: Ubiquitin carboxyl-terminal hydrolase 1 (Homo sapiens) (UniProt O94782); test: Inhibitors of USP1/UAF1: Pilot qHTS (AID 504865);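 also: rhodamine fluorescence freed from ubiquitin-rhodamine substrate followed over time; top concentration of the series differs between compounds; nearly all actives have a fitted effect of over 35% in size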
Summary of the method: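 In 50mM HEPES pH 7.8 containing 0.5mM EDTA, 1mM TCEP, 0.1 mg/ml BSA and 0.01% Tween-20, 1nM USP1/UAF1 is exposed to compound for 15 min, then Ub-Rho (150nM final) is added and fluorescence is read over time.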

[8] = qHTS for Inhibitors of ATXN expression: Validation of Cytotoxic Assay (AID 588349)
Summary of the method: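 Cytotoxicity counter-screen: ATP-based luminescent viability (CellTiter Glo) after 72 hr exposure of HEK293 cells to a compound titration at 37 degrees C.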

[9] = qHTS for Inhibitors of ATXN expression: Validation (AID 588378); also: series mostly up to about 57 µM; nearly all actives have a fitted effect of over 75% in size
Summary of the method: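 Compounds were pinned onto attached HEK293 cells carrying an ATXN2-firefly luciferase construct and incubated 24 hrs at 37 degrees C. Each well then received a fluorescent viability reagent followed by luciferase substrate for end-point luminescence.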

Measured: Potency

Chain of Ubiquitin carboxyl-terminal hydrolase 1 (Homo sapiens) (O94782 whole entry, looked up): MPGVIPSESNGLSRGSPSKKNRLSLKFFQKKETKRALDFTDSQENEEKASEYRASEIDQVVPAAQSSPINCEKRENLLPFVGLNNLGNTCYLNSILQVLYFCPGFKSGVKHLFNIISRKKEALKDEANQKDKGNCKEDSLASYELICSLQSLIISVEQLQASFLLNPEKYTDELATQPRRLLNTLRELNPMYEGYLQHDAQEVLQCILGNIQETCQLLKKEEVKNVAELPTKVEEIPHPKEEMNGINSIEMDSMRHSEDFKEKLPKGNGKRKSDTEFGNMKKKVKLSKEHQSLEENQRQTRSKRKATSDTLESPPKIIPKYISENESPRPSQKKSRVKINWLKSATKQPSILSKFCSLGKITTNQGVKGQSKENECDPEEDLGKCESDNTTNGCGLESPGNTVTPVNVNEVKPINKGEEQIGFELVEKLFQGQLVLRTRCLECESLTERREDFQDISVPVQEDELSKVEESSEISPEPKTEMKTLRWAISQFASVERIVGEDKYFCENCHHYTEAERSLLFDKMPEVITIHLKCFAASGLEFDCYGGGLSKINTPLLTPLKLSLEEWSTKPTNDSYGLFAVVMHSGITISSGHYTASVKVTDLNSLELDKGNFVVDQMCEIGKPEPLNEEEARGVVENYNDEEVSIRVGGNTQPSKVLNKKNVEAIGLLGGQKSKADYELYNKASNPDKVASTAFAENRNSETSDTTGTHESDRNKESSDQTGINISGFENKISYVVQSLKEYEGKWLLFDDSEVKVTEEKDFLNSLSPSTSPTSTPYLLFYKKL
Chain of Galactokinase (Homo sapiens) (P51570 whole entry, looked up): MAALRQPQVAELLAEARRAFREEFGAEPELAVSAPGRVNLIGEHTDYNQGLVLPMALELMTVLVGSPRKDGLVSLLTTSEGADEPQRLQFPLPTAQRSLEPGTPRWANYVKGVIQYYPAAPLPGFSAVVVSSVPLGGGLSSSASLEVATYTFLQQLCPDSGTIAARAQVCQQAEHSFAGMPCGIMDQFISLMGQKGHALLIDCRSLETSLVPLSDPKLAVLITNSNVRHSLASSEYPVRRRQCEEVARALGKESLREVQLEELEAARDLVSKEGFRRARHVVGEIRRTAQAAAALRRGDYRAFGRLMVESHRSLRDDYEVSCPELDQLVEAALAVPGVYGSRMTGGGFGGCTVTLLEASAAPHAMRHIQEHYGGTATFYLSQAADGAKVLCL
Chain of phosphoglycerate mutase (Leishmania major) (Q4Q090 1-553): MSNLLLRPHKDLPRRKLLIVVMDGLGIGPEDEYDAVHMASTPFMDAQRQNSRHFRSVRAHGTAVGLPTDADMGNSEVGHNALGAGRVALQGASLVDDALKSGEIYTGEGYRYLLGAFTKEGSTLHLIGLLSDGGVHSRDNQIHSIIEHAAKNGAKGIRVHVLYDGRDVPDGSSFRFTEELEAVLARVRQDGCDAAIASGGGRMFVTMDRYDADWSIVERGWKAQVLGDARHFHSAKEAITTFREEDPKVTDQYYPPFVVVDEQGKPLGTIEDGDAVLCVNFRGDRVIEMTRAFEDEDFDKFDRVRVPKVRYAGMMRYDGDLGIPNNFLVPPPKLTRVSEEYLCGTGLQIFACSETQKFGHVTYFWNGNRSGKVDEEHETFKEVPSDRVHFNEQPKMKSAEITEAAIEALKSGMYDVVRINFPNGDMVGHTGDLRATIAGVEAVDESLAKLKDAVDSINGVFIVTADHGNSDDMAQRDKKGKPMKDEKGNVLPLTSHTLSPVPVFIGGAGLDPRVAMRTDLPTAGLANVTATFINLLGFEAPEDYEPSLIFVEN
Chain of Peptidyl-prolyl cis-trans isomerase NIMA-interacting 1 (Homo sapiens) (Q13526 whole entry, looked up): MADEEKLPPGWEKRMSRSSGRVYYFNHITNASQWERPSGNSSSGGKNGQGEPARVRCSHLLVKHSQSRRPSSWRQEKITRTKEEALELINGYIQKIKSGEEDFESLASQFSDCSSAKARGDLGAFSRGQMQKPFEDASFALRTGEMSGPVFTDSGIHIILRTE
Chain of Phosphoglycerate kinase, glycosomal (Trypanosoma brucei brucei) (P07378 whole entry, looked up): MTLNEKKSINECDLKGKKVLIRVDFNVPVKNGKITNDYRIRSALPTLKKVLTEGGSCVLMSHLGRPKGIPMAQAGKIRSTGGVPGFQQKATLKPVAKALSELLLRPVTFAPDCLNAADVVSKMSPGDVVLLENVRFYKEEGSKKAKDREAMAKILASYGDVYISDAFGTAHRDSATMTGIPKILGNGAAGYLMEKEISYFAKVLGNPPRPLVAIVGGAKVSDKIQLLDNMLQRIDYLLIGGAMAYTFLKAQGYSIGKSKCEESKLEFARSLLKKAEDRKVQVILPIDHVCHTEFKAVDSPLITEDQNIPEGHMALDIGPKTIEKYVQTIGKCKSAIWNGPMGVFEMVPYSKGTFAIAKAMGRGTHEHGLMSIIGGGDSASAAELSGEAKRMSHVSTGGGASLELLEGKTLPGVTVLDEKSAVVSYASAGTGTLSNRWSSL

O=C(O)C1CCCNC1 (centres undefined)
inactive: [1] | [2] | [3] | [4] | [5] | [6] | [7] | [8] | [9]

COc1ccccc1N1CCN(CCN(C(=O)c2ccc(F)cc2)c2ccccn2)CC1
inactive: [1] | [2] | [3] | [4] | [5] | [6] | [7] | [8] | [9]

OC[C@H]1O[C@@H](n2cnc3cncnc32)[C@H](O)[C@@H]1O
inactive: [1] | [2] | [3] | [4] | [5] | [6] | [7] | [8] | [9]

c1ccc(CN2CCC3(CCCc4ccccc43)CC2)cc1
inactive: [1] | [2] | [3] | [4] | [5] | [6] | [7]

N[C@H]1CONC1=O
inactive: [1] | [2] | [3] | [4] | [5] | [6] | [7] | [8] | [9]

CC(C)Cn1c(=O)n(C)c(=O)c2[nH]cnc21
inactive: [1] | [2] | [3] | [4] | [5] | [6] | [7] | [8] | [9]

CC(=O)NCCc1c[nH]c2ccc(O)cc12
inactive: [1] | [2] | [3] | [4] | [5] | [6] | [7] | [8] | [9]

NC(=O)CNCCC(c1ccccc1)c1ccccc1
inactive: [1] | [2] | [3] | [4] | [5] | [6] | [7] | [8] | [9]

Cn1ccnc1
inactive: [1] | [2] | [3] | [4] | [5] | [6] | [7] | [8] | [9]

CCCN(CCc1ccccc1)C1CCc2c(O)cccc2C1 (centres undefined)
inactive: [1] | [2] | [3] | [4] | [5] | [6] | [7]

C=CC1(C)CC(=O)C2(O)C(C)(O1)C(OC(C)=O)C(O)C1C(C)(C)CCC(O)C12C (centres undefined)
inactive: [1] | [2] | [3] | [4] | [5] | [6] | [7] | [8] | [9]

O=c1[nH]c2ccccc2c2ccccc12
inactive: [1] | [2] | [3] | [4] | [5] | [6] | [7] | [8] | [9]

Cn1c(=O)c2[nH]c(C3CCCC3)nc2n(C)c1=O
inactive: [1] | [2] | [3] | [4] | [5] | [6] | [7] | [8] | [9]

CCCCCCCCCC(=O)NC(CN1CCOCC1)[C@H](O)c1ccccc1 (some centres undefined)
inactive: [1] | [2] | [3] | [4] | [5] | [6] | [7] | [8]

CC(C)NCC(O)COc1ccc(CC(N)=O)cc1 (centres undefined)
inactive: [1] | [2] | [3] | [4] | [5] | [6] | [7] | [8] | [9]

Nc1ncnc2c1ncn2C1CCCC1
inactive: [1] | [2] | [3] | [4] | [5] | [6] | [7] | [8] | [9]

Clc1nccc2c1ccc1ccccc12
inactive: [1] | [2] | [3] | [4] | [5] | [6] | [7] | [8] | [9]

O=C(O)c1ccccc1Nc1ccccc1
inactive: [1] | [2] | [3] | [4] | [5] | [6] | [7] | [8] | [9]

N#CC(C#N)=C(N)/C(C#N)=C/c1ccc(O)cc1
inactive: [1] | [2] | [3] | [4] | [5] | [6] | [7] | [8] | [9]

Cc1cc2c(cc1Cl)N(C(=O)Nc1ccnc3ccccc13)CC2
inactive: [1] | [2] | [3] | [4] | [5] | [6] | [7] | [8] | [9]

CC(N)=NCCCC[C@@H](N)C(=O)O
inactive: [1] | [2] | [3] | [4] | [5] | [6] | [7] | [8] | [9]

O=C1NC(=O)c2cc(Nc3ccccc3)c(Nc3ccccc3)cc21
inactive: [1] | [2] | [3] | [4] | [5] | [6]

N[C@@H](Cc1ccc(F)cc1)C(=O)O
inactive: [1] | [2] | [3] | [4] | [5] | [6] | [7] | [8] | [9]

Nc1ncnc2c1ncn2C1CCCO1 (centres undefined)
inactive: [1] | [2] | [3] | [4] | [5] | [6] | [7] | [8] | [9]

O=c1[nH]c2cc(Cl)ccc2c(O)c1-c1ccc(Oc2ccccc2)cc1
inactive: [1] | [2] | [3] | [4] | [5] | [6] | [7] | [8] | [9]

CNCCNS(=O)(=O)c1cccc2cnccc12
inactive: [1] | [2] | [3] | [4] | [5] | [6] | [7] | [8]

CCN(CC)CCOC(=O)c1cc(Cl)c(N)cc1OC
inactive: [1] | [2] | [3] | [4] | [5] | [6] | [7] | [8] | [9]
